# This is part of a sample that, as a whole, favours compounds with a hit. Of some 79,000 tested, about 15% had one in any assay. Unmarked numbers belong to inactive results. Calls of active or inactive are those of the source. No stated cut-off is given here; in the data, active means growth inhibition above about 70%; inactive means the rest.
# Legend:
# [1] = NCI Yeast Anticancer Drug Screen. Data for the rad50 strain (AID 155);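 further: 0% = growth of vehicle-only cultures of the same strain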; details: S. cerevisiae rad50 strain growth inhibition; at 50.0 µM; active compounds read high
# Summary of the method: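 DNA repair mutant yeast, compound exposure, growth read-out; inhibition is taken relative to vehicle.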
# [2] = NCI Yeast Anticancer Drug Screen. Data for the mec2-1 strain (AID 157); details: S. cerevisiae mec2-1 strain, at 50.0 µM, active compounds read high
# Summary of the method: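 Mutant yeast (mec2-1) grown with compound; growth inhibition relative to vehicle control reported.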
# [3] = NCI Yeast Anticancer Drug Screen. Data for the sgs1 mgt1 strain (AID 161);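 further: 0% = growth of cultures given vehicle only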; details: S. cerevisiae sgs1 mgt1 strain, at 50.0 µM, active compounds read high
# Summary of the method: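 Yeast cells carrying a defined DNA-repair defect were exposed to test compounds. Growth inhibition was measured relative to vehicle-treated controls.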
# [4] = NCI Yeast Anticancer Drug Screen. Data for the cln2 rad14 strain (AID 165);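 further: 0% = growth equal to vehicle treated cultures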; details: S. cerevisiae cln2 rad14 strain, at 50.0 µM, active compounds read high
# Summary of the method: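 Readout is yeast growth inhibition versus vehicle-treated controls, using a strain with cln2 and rad14 alterations exposed to compound.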
# [5] = NCI Yeast Anticancer Drug Screen. Data for the bub3 strain (AID 167); details: S. cerevisiae bub3 mutant strain, at 50.0 µM, active compounds read high
# Summary of the method: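 In this screen, a yeast mutant lacking normal mitotic checkpoint function is challenged with compound. Relative growth versus vehicle gives the inhibition value.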
# [6] = NCI Yeast Anticancer Drug Screen. Data for the mlh1 rad18 strain (AID 175); details: S. cerevisiae mlh1 rad18 strain growth inhibition; at 50.0 µM; active compounds read high
# Summary of the method: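 Genetically defined yeast (DNA repair-deficient) exposed to compounds; growth inhibition determined relative to vehicle.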
Structure (SMILES),growth inhibition [1],growth inhibition [2],growth inhibition [3],growth inhibition [4],growth inhibition [5],growth inhibition [6]
O=C(O)c1ccccc1C(=O)CC(O)(C(F)(F)F)C(F)(F)F,-20.6%,9.9%,-1.5%,-31.3%,-10.9%,-20.9%
CC(C)c1ccccc1OC(=O)NC1CCCCC1,1.9%,20.7%,7.25%,0.15%,14.7%,3.95%
CCCCCCCCCCCCCCCCCCN=C=O,-23.6%,-45.8%,-17.8%,-10.8%,-31.8%,-39%
S=c1[nH]nc(COc2cccc3cccnc23)n1-c1ccccc1,12.5%,2.55%,2.05%,25.9%,13.4%,12.4%
Cc1ccc(-c2cc(=O)c3cc(C)c(C)c(C(=O)O)c3o2)cc1C,11.6%,20.6%,30.5%,23.5%,6.25%,20.7%
CCOC(=O)c1oc2ccc([N+](=O)[O-])c3c2c1CCC3,1.8%,-1.95%,-7%,-2.35%,-64%,-8.05%
O=C(CCl)OCc1ccc(Cl)cc1,4.5%,2.55%,-3.75%,-27.8%,1.25%,-9.45%
N#CC(/C(=N\NC(=O)c1ccncc1)C(=O)Nc1ccc([N+](=O)[O-])cc1[N+](=O)[O-])c1nc(-c2ccc(Br)cc2)cs1 (configuration not stated),0.25%,-3.75%,-15.1%,7.6%,12.9%,-7.85%
COc1cc2c(c3c1/c(=N\N=c1/c4ccccc4n(C)c4c5c(cc(OC)c14)OC(C)(C)C=C5)c1ccccc1n3C)C=CC(C)(C)O2,70% (active),13.6%,64.5%,48%,36.9%,27.4%
CCOC(=O)/C=C/c1ccc(OCC)cc1,-2.4%,2.55%,-7.15%,-17.2%,-1.35%,-21%
Cc1[nH]c2ccc(-c3ccccc3)cc2c1CC(=O)O,51.5%,-22.8%,47.7%,-5.85%,3.35%,53.9%
CCOC(=O)c1ccc(OC)c2[nH]c3c(c(=O)c12)C(=O)c1[nH]c2c(OC)ccc(C(=O)OCC)c2c(=O)c1C3=O,-25.4%,15.6%,-23.2%,-17.9%,-0.25%,-25.2%
N#CNC1=C(C#N)C(c2ccccc2)CC(=O)N1 (configuration not stated),4.35%,25.5%,24.9%,0%,-0.4%,10.2%
N#CSC1CCCCC1SC#N (configuration not stated),11.3%,5.8%,7.35%,-13.7%,-2.55%,5.6%
CCCCCCCCCCCCNCC(O)c1cc(-c2ccccc2)nc2c(Cl)cc(Cl)cc12 (configuration not stated),8.1%,8.9%,31.9%,29.1%,-8%,26.5%
NC(=O)N/N=C(\CCC(=O)N(Cc1ccccc1)Cc1ccccc1)CC(=O)c1ccc(F)cc1,-1.5%,10.8%,-30.9%,18.8%,-7.9%,-14.9%
Cn1c2ccccc2c2ccc3c(c21)C(=O)NC3=O,15.6%,10.7%,-7.75%,-7.7%,-21.9%,13.3%
CC1(N)CC2CCC1C2 (configuration not stated),-3.5%,-1.25%,5%,-14.2%,-21.4%,2.75%
CC(=O)OC[C@@H](OC(C)=O)[C@@H](OC(C)=O)[C@H]1OC[C@@H]2C[C@H]([C@H]1OC(C)=O)N(Cc1ccccc1)O2,-18.9%,-13.8%,-7.75%,4.25%,-9.8%,-0.3%

Structure (SMILES),growth inhibition [1],growth inhibition [2],growth inhibition [3],growth inhibition [4],growth inhibition [5],growth inhibition [6]
CN1C(=O)N(C)C2=NC(=O)N(C)C2(C(Cl)(Cl)Cl)C1=O (configuration not stated),45.3%,32.2%,47.4%,24.6%,21.6%,58%
c1ccc2nc3ccccc3cc2c1,2.7%,19.6%,27.1%,27.8%,3.1%,5.95%
C=C(C(N)=O)c1ccc([N+](=O)[O-])o1,52.4%,44.7%,62.4%,30%,19.8%,90% (active)
CC(=O)NCCSSCCCCS(=O)O,-19.1%,-20.1%,7.85%,11.3%,6.05%,-5.35%
O=C1Nc2ccc3[nH]ncc3c2C1=O,11.7%,-0.65%,-2.45%,-11.8%,-9.55%,7.6%
NC(CSc1nc2ccccn2c1[N+](=O)[O-])C(=O)O (configuration not stated),-26.1%,-40.8%,-30.1%,5.25%,8.25%,-18%
c1ccc(-c2cc(-c3ccncc3)c(-c3ccccc3)nn2)cc1,7.85%,7.8%,24%,22%,-1.1%,36.4%
CCOC(=O)/C=C1/Nc2cc(F)c(F)cc2NC1=O,-36.1%,14.1%,16%,13.8%,14.6%,-56%
CC(=O)OC1CCC2(C)C(CCC3C2CCC2(C)C3CC3OC(CCC(C)CO)C(C)C32)C1 (configuration not stated),14.8%,8.55%,-0.45%,19.6%,-0.75%,10.1%
CC(C)(C)c1ccc(O)c(CN(Cc2cc(C(C)(C)C)ccc2O)c2ccccc2)c1,44.4%,26.9%,21.6%,-2.2%,62%,54.8%
C[N+](C)(CC(=O)Nc1cc(C(F)(F)F)cc(C(F)(F)F)c1)CC(=O)Nc1ccc(Cl)c(C(F)(F)F)c1,99.5% (active),99.8% (active),99.8% (active),99.3% (active),99.4% (active),99.5% (active)
CC(C)(Oc1ccc2c(=O)cc(-c3ccccc3)oc2c1)C(=O)Nc1c(Cl)cccc1Cl,7.95%,-18.8%,10.2%,-59%,9.75%,-14.8%
O=C(/C=C/c1ccc(O)cc1)c1cc(O)cc(O)c1,16.9%,5.05%,2%,-8.95%,-4.1%,13.8%
CCCCCCCCCCCCCCCCCC(=O)OCC(CO)OC(=O)CCCCCCCCCCCCCCCCC (configuration not stated),4.45%,-9.65%,7.3%,6.95%,34.1%,29.7%
c1ccc(SCCc2ccncc2)cc1,25.1%,23.8%,29.7%,-9.65%,3.85%,19.6%
Cc1nc(Br)c([N+](=O)[O-])[nH]1,6.9%,-6.4%,-2.4%,-47.9%,-9.75%,4.8%
CCOC(=O)C1NC(=O)C(C(=O)OCC)C1C(C)C (configuration not stated),9.45%,20.9%,0.35%,-8.25%,-4.05%,-9.05%
CCCCSc1nc2ccccc2c(=O)[nH]1,-10.7%,-13%,-4.6%,13.3%,9.3%,3.1%

# From PubChem BioAssay (NCI)
